Measured values: PubChem BioAssay (NCATS)
Values without a mark were called inactive. No rule for the calls is given here.

Test system: HIV-1 nucleocapsid protein NCp7 (binding to TG oligonucleotide)
Experiment: HIV Nucleocapsid (AID 346);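 also: potency is for inhibitors that block NC binding and lower polarization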
Settings: HIV-1 NC / fluorescein-TGTGTGTG probe, fluorescence polarization
Outline: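 Inhibition of nucleocapsid binding to single-stranded 5'-TGTGTGTG probe (10 nM) was measured by fluorescence polarization after 1 hr at room temperature with 100 nM protein under high-salt, zinc-containing, reducing conditions.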
Potency is read from the fitted curve at half-maximal effect.

Compound | Potency [µM]
COc1cccc(Cn2c(=O)c(C)nc3cnc(N4CCNCC4)nc32)c1 | > 4
Cn1cccc1C(=O)N1CCC[C@@]2(CCN(Cc3ccccc3)C2)C1 | > 20
O=C(c1ccco1)N1CCC2(CC1)CCN(c1ccc(-c3ccccc3)cc1)CC2 | > 20
O=c1c(-c2ccc(F)c(F)c2)nc2cncnc2n1C1CC1 | > 20
CC(C)NC(=O)N1CCC2(CC1)CCN(S(=O)(=O)c1ccccc1)CC2 | > 20
Cn1cc(-c2nc3cnc(Oc4ccccc4)nc3n(Cc3cccs3)c2=O)c2ccccc21 | > 20
COc1ccccc1CNc1cc(-c2ccccc2Cl)ncn1 | > 20
COc1cccc(Nc2ncc3nc(-c4cccs4)c(=O)n(CCC#N)c3n2)c1 | > 20
COc1ccc(C(=O)N2CCC[C@@]3(CCN(C(=O)Nc4ccccc4)C3)C2)cc1 | > 20
Cc1cnc(CNc2ncnc3ccc(-c4ccccc4C(F)(F)F)cc23)cn1 | > 20
COc1ccccc1CNc1nc(-c2ccc3c(c2)OCO3)nc2ccccc12 | > 20
Cc1noc(C)c1C(=O)N1CCC2(CC1)CN(c1ccccn1)C2 | > 20
COCCn1c(=O)c(-c2cccs2)nc2cnc(Oc3ccc(OC)cc3)nc21 | > 20
CN(C)c1ncc2nc(-c3cc(F)cc(F)c3)c(=O)n(C[C@H]3CCCO3)c2n1 | > 20
O=C(c1csnn1)N1CCC2(CCCN(Cc3cc(C(F)(F)F)cc(C(F)(F)F)c3)C2)CC1 | > 20
COc1ncc2nc(-c3ccc(F)cc3)c(=O)n(-c3ccccc3)c2n1 | > 20
CN1CCN(c2ncc3nc(-c4ccccc4)c(=O)n(CCC#N)c3n2)CC1 | > 20
O=c1cnc2cnc(Oc3ccccc3)nc2n1Cc1ccc(F)cc1 | > 20
COc1ncc2nc(CCc3ccccc3)c(=O)n(-c3ccccc3)c2n1 | > 20
COc1ccccc1CNc1ncnc2ccc(-c3cccc(NS(C)(=O)=O)c3)cc12 | > 20

Compound | Potency [µM]
COc1cccc(Cn2c(=O)c(-c3cccs3)nc3cnc(Nc4ccccc4)nc32)c1 | > 20
CN1CCN(c2ncnc3ccc(-c4cccc(NS(C)(=O)=O)c4)cc23)CC1 | > 20
O=c1cnc2cnc(Oc3cccc(Cl)c3)nc2n1CCc1ccccc1 | > 20
Cc1nc2cnc(Oc3cccc(Cl)c3)nc2n(CCc2ccccc2)c1=O | > 20
O=C(Nc1cccc(F)c1)N1CCC2(CC1)CCN(S(=O)(=O)c1ccccc1)CC2 | > 20
CN(C)C(=O)c1ccc(-c2nccc(NCc3cccnc3)n2)cc1 | > 20
COCC(=O)N1CCC2(CC1)CN(Cc1ccc(C#N)cc1)C2 | > 20
COCCn1c(=O)c(-c2cn(C)c3ccccc23)nc2cnc(Oc3ccc(OC)cc3)nc21 | > 20
COc1cccc(Cn2c(=O)c(-c3cccs3)nc3cnc(Nc4cccc(OC)c4)nc32)c1 | > 20
O=C(c1csnn1)N1CCC2(CCN(Cc3ccccc3)CC2)CC1 | > 20
CC(C)NC(=O)N1CC[C@@]2(CCCN(C(=O)c3csnn3)C2)C1 | > 20
CCNc1ncc2nc(C)c(=O)n(CCOC)c2n1 | > 20
CC(=O)N1CCC2(CC1)CN(C(=O)Nc1cccc(C#N)c1)C2 | > 20
CS(=O)(=O)Nc1cccc(-c2nc(Nc3ccncc3)c3ccccc3n2)c1 | > 20
N#Cc1cccc(-c2cncnc2NCc2cccs2)c1 | > 20
Cc1nc2cnc(Oc3ccccc3)nc2n(CCC#N)c1=O | > 20
COc1ccc(C(=O)N2CCC3(CCCN(Cc4ccc(C#N)cc4)C3)CC2)cc1 | > 20
CCNc1ncc2nc(-c3ccc(Cl)cc3)c(=O)n(-c3ccc(OC)cc3)c2n1 | > 4
COc1ccc(C(=O)N2CCC3(CC2)CN(C(=O)Nc2cccc(C#N)c2)C3)cc1 | > 20
CN(C)C(=O)c1ccc(-c2nc(NCc3cccs3)c3ccccc3n2)cc1 | > 20
